# “And” between values parts separate entries of the source, which are not always exact repeats. Identical values can stand only once. “Also recorded” adds a separate entry of the source. Inconclusive results are not listed. Where a call stands in place of a potency, no number is given. The source made the active and inactive calls. Unless noted, calls come from the whole dose curve.
# Tests used:
# [1] = Cytotoxicity counterscreen for inhibitors of SARS-CoV-2 cell entry (AID 1645845); details: cell viability (SARS-CoV-2 entry assay cells); series mostly up to 57.1 µM; note: nearly all actives have a fitted effect of over 50% in size
# How it was run: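 48 h compound treatment (after 1 h preincubation), HEK293-ACE2 cells, 37 C/5% CO2; ATP luminescence endpoint; normalized to cell wells and media blanks.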
# [2] = Primary qHTS to identify inhibitors of SARS-CoV-2 cell entry (AID 1645846); details: SARS-CoV-2 pseudovirus cell entry assay, luminescence; note: nearly all actives have a fitted effect of over 45% in size
# How it was run: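 Data are normalized to wells receiving SARS-CoV-2-S pseudoparticles and those given bald particles. Entry signal was luciferase luminescence in stable hACE2 Expi293F cells, 48 hr post-infection, after 1 hr compound pretreatment.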
# [3] = molecular target: Nuclear receptor subfamily 1 group I member 3 (Homo sapiens) (UniProt Q14994); test: Primary qHTS for antagonist of constitutive androstane receptor (CAR) against the NCATS DSHEA and TCM libraries (AID 1794836; active = well fitted curve in the direction sought with a large enough effect; an effect the other way counts as inactive or inconclusive;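 note: HepG2 cells stably expressing hCAR with CYP2B6 luciferase reporter stimulated by CITCO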); details: CAR reporter cell assay, antagonist mode, luciferase; series mostly up to 40 µM
# How it was run: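 Antagonist mode: CAR reporter luminescence (ONE-Glo) in HepG2-CYP2B6-hCAR cells stimulated with 48 uM CITCO (final) over 24 h at 37 C, compounds titrated; viability read first by CellTiter-Fluor fluorescence.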
# [4] = Primary qHTS for inhibitors of nuclear receptor binding SET domain protein 2 (NSD2) in an isogenic RCH-ACV NSD2 p.E1099K mutant (9B) (AID 1645876; active = well fitted curve in the direction sought with a large enough effect; an effect the other way counts as inactive or inconclusive; note: nearly all actives have a fitted effect of over 70% in size; note: potency is the fitted concentration of half-maximal effect); details: RCH-ACV NSD2 E1099K (9B) viability, CellTiter-Glo, 72 h; series mostly up to 44.9 µM
# [5] = Primary qHTS for inhibitors of nuclear receptor binding SET domain protein 2 (NSD2) in an RCH-ACV wild type WT cells (2C) (AID 1645877; active = well fitted curve in the direction sought with a large enough effect; an effect the other way counts as inactive or inconclusive; note: nearly all actives have a fitted effect of over 70% in size); details: RCH-ACV (leukaemia line) NSD2 WT (2C) viability, CellTiter-Glo, 72 h; series mostly up to 44.9 µM
# [6] = molecular target: Glutathione peroxidase 1 (Homo sapiens) (UniProt P07203); test: Primary qHTS Assay for Inhibitors of Recombinant Selenoprotein Glutathione Peroxidase 1 (GPX1) (AID 1845191; active = well fitted curve in the direction sought with a large enough effect; an effect the other way counts as inactive or inconclusive; note: nearly all actives have a fitted effect of over 65% in size); details: recombinant GPX1, GR-coupled NADPH fluorescence, 15 min; series mostly up to 48.8 µM
# How it was run: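 10 nM GPX1 + cpd, 30 min RT; start w/ 1 mM GSH, 0.5 mM cumene hydroperoxide, 0.5 mM NADPH, 100 nM GR, 0.01% BSA; buffer 50 mM Tris-HCl pH 7.5, 2 mM EDTA, 150 mM NaCl; Fl 340/450, 0 & 15 min.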
# Papain (Carica papaya) = Papain (Carica papaya) (UniProt P00784); test: Primary qHTS assay for inhibitors of the protease papain (AID 1645873; active = well fitted curve in the direction sought with a large enough effect; an effect the other way counts as inactive or inconclusive;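 note: papain turnover of Z-FR-AMC read as the AMC fluorescence gain over 10 min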); details: papain Z-FR-AMC cleavage, AMC fluorescence; series mostly up to 49.8 µM
# [7] = molecular target: Metallo-beta-lactamase type 2 (Klebsiella pneumoniae) (UniProt C7C422); test: qHTS to identify inhibitors of the New Delhi Metallo-beta-lactamase (NDM): assay validation screen against the NCATS LOPAC Collection (AID 1794843; active = well fitted curve in the direction sought with a large enough effect; an effect the other way counts as inactive or inconclusive); details: NDM-1 enzyme, nitrocefin hydrolysis, absorbance 485 nm; series mostly up to 38.4 µM
# How it was run: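 Absorbance at 485 nm from nitrocefin turnover (50 uM solution added), read at plateau, gives the read-out. Compounds in DMSO were incubated first with 2 nM final NDM-1 in pH 7.0 HEPES buffer containing 1 uM ZnSO4 and 0.01% Tween20.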
# [8] = activity change, negative = inhibition: at 57.1 µM (top of the series) unless noted, series mostly up to 57.1 µM
# Glutathione peroxidase 1 (Homo sapiens), sequence (P07203 whole entry, looked up): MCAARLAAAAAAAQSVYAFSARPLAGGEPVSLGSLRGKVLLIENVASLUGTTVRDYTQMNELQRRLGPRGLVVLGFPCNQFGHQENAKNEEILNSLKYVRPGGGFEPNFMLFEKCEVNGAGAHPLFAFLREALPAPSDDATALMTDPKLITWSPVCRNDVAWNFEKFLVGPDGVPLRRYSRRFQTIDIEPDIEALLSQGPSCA
# Nuclear receptor subfamily 1 group I member 3 (Homo sapiens), sequence (Q14994 whole entry, looked up): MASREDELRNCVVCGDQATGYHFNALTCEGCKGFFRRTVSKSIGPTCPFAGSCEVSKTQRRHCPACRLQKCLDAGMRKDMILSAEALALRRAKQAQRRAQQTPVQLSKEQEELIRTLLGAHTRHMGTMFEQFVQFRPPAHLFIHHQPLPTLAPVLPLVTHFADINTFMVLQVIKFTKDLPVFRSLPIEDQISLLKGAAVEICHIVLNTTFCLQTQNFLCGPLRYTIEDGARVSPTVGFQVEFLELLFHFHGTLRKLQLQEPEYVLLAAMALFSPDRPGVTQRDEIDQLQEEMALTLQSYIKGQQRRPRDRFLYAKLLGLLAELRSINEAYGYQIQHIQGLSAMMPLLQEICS
# Metallo-beta-lactamase type 2 (Klebsiella pneumoniae), sequence (C7C422 whole entry, looked up): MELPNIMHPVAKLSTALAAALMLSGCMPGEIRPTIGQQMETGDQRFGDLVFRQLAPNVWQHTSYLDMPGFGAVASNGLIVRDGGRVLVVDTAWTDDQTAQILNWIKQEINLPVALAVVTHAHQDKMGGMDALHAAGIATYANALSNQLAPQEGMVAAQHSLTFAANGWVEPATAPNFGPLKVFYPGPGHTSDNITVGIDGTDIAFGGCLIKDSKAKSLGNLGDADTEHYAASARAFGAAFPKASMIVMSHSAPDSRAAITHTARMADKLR
# Papain (Carica papaya), sequence (P00784 whole entry, looked up): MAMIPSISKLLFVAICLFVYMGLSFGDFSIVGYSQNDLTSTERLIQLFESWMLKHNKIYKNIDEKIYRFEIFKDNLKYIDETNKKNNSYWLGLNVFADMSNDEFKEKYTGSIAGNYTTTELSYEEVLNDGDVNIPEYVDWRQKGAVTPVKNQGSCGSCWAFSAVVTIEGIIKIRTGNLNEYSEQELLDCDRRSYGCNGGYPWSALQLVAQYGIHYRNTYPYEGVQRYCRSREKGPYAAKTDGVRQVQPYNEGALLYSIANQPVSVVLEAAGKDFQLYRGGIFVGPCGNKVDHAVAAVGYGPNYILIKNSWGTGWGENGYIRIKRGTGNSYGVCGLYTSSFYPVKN
smiles,measurement,setting,value
CCCc1nn(C)c2c(=O)[nH]c(-c3cc(S(=O)(=O)N4CCN(C)CC4)ccc3OCC)nc12,Potency,[1],inactive
same,Potency,[2]; [8],inactive
same,"activity change, negative = inhibition",[2]; [8],-6.94%
COC(=O)c1cccnc1,Potency,[1],inactive
same,Potency,[2]; [8],inactive
NC(=O)c1cnccn1,Potency,[1],inactive
same,Potency,[2]; [8],inactive
same,"activity change, negative = inhibition",[2]; [8],-28%
O=c1[nH]cnc2[nH]ncc12,Potency,[1],inactive
same,Potency,[2]; [8],inactive
same,"activity change, negative = inhibition",[2]; [8],-11.8% [at 114 µM]
C[C@]12C=CC(=O)C=C1CC[C@@H]1[C@@H]2[C@@H](O)C[C@@]2(C)[C@H]1CC[C@]2(O)C(=O)CO,Potency,[1],inactive
same,Potency,[2]; [8],inactive
same,"activity change, negative = inhibition",[2]; [8],-3.66%
O=P(O)(O)C(O)(Cn1ccnc1)P(=O)(O)O,Potency,[1],inactive
same,outcome,[2]; [8],inactive [at 5.25 µM]
CC(C)(Oc1ccc(C2CC2(Cl)Cl)cc1)C(=O)O (centres undefined),Potency,[1],inactive
same,Potency,[2]; [8],inactive
O=C(O)CSCC(=O)NC1CCSC1=O (centres undefined),Potency,[1],inactive
same,Potency,[2]; [8],inactive
same,"activity change, negative = inhibition",[2]; [8],-0.451%
Nc1ncnc2c1ncn2[C@@H]1O[C@H](CO)[C@@H](O)[C@H]1O,Potency,[1],inactive
same,Potency,[2]; [8],inactive
same,"activity change, negative = inhibition",[2]; [8],-8.35%
CC(=O)[C@H]1CC[C@H]2[C@@H]3C=CC4=CC(=O)CC[C@@]4(C)[C@@H]3CC[C@]12C,Potency,[1],inactive
same,"activity change, negative = inhibition",[2]; [8],-10.8%
C[C@@H]1O[C@@H]1P(=O)(O)O,Potency,[1],inactive
same,"activity change, negative = inhibition",[2]; [8],1.53% [at 27.1 µM]
Clc1cccc(C(c2ccc3nc[nH]c3c2)n2ccnc2)c1 (centres undefined),Potency,[2]; [8],inactive
O=C(O)c1cc(=O)[nH]c(=O)[nH]1,Potency,[1],inactive
same,Potency,[2]; [8],inactive
same,"activity change, negative = inhibition",[2]; [8],-5.5%
NNC(=O)c1ccncc1,Potency,[1],inactive
same,Potency,[2]; [8],inactive
same,outcome,[3],inactive
C[C@]12CC[C@@H]3c4ccc(OC(=O)N(CCCl)CCCl)cc4CC[C@H]3[C@@H]1CC[C@@H]2OP(=O)(O)O,Potency,[1],inactive
same,Potency,[2]; [8],inactive
same,Potency,[4],inactive
same,Potency,[5],inactive
same,Potency,[6],inactive
CC1(C)O[C@@H]2C[C@H]3[C@@H]4C[C@H](F)C5=CC(=O)C=C[C@]5(C)[C@@]4(F)[C@@H](O)C[C@]3(C)[C@]2(C(=O)CO)O1,Potency,[1],inactive
same,Potency,[2]; [8],inactive
same,"activity change, negative = inhibition",[2]; [8],-12.3%
NC(=O)NC1N=C([O][Al])NC1=O (centres undefined),"activity change, negative = inhibition",[2]; [8],-0.751%
CC[C@H](C)C(=O)O[C@H]1C[C@H](O)C=C2C=C[C@H](C)[C@H](CC[C@@H](O)C[C@@H](O)CC(=O)O)[C@H]21,Potency,[1],inactive
same,Potency,[2]; [8],inactive
same,"activity change, negative = inhibition",[2]; [8],-12.2%
CC(C)[C@H]1C(=O)N2CCC[C@H]2[C@]2(O)O[C@](NC(=O)[C@@H]3C[C@@H]4c5cccc6[nH]cc(c56)C[C@H]4N(C)C3)(C(C)C)C(=O)N12,Potency,[1],inactive
same,Potency,[6],inactive
C[C@](O)(CS(=O)(=O)c1ccc(F)cc1)C(=O)Nc1ccc(C#N)c(C(F)(F)F)c1,Potency,[1],inactive
same,"activity change, negative = inhibition",[2]; [8],-4.4%
same,Potency,[6],inactive
O=c1oc2ccccc2c(O)c1Cc1c(O)c2ccccc2oc1=O,Potency,[1],inactive
same,Potency,[2]; [8],inactive
same,Potency,[4],21.1 µM (active)
same,Potency,[6],inactive
C#CCN[C@@H]1CCc2ccccc21,Potency,[1],inactive
same,Potency,[2]; [8],inactive
same,"activity change, negative = inhibition",[2]; [8],-2.27%
CC(C)C[C@H](CN)CC(=O)O,Potency,[1],inactive
same,Potency,[2]; [8],inactive
same,Potency,[4],inactive
same,Potency,[5],inactive
same,Potency,[6],inactive
CCn1ccc(NS(=O)(=O)c2ccc(N)cc2)nc1=O,Potency,[2]; [8],inactive
CC(C)c1cccc(C(C)C)c1O,Potency,[1],inactive
same,"activity change, negative = inhibition",[2]; [8],-52.4%
same,outcome,Papain (Carica papaya),inactive
same,Potency,[4],inactive
same,outcome,[7],inactive
same,Potency,[6],inactive
CCCc1nc(C(C)(C)O)c(C(=O)OCc2oc(=O)oc2C)n1Cc1ccc(-c2ccccc2-c2nn[nH]n2)cc1,"activity change, negative = inhibition",[2]; [8],-0.861%
NC(=O)c1cc[n+](CC2=C(C(=O)[O-])N3C(=O)[C@@H](NC(=O)Cc4cccs4)[C@H]3SC2)cc1,Potency,[2]; [8],inactive
CCCCCN(C)CCC(O)(P(=O)(O)O)P(=O)(O)O,outcome,[1],inactive [at 11.3 µM]; also recorded: inactive [at 5.25 µM]
same,"activity change, negative = inhibition",[2]; at 5.25 µM (top of the series),-11.4%
same,"activity change, negative = inhibition",[2]; at 11.3 µM (top of the series),-30.6%
same,outcome,Papain (Carica papaya),inactive
same,outcome,[7],inactive
same,Potency,[6],inactive
O=C(O)CCCC[C@@H]1SC[C@@H]2NC(=O)N[C@@H]21,Potency,[1],inactive
same,Potency,[2]; [8],inactive
same,outcome,[3],inactive
CN1C[C@H](C(=O)N[C@]2(C)O[C@@]3(O)[C@@H]4CCCN4C(=O)[C@H](Cc4ccccc4)N3C2=O)C=C2c3cccc4[nH]cc(c34)C[C@H]21,Potency,[1],inactive
same,"activity change, negative = inhibition",[2]; [8],-28.9%
same,Potency,[6],inactive
Nc1ccn(C[C@@H](CO)OCP(=O)(O)O)c(=O)n1,"activity change, negative = cytotoxicity",[1],2.99% [at 0.702 µM] (inactive) and 4.32% [at 11.3 µM] (inactive)
same,"activity change, negative = inhibition",[2]; [8],-18.8% [at 11.3 µM]
same,outcome,[2]; [8],inactive [at 0.702 µM]
same,"activity change, negative = viability loss",[4],-0.956% [at 9.23 µM] (inactive)
same,"activity change, negative = cell killing",[5],-8.19% [at 9.23 µM] (inactive)
Cc1ccnc(NS(=O)(=O)c2ccc(N)cc2)n1,Potency,[2]; [8],inactive
O=C(O)c1cc(O)c(O)c(O)c1,Potency,[1],inactive
same,Potency,[2]; [8],inactive
same,outcome,[3],inactive
